Ten compounds from PubChem BioAssay can be followed below.

Assay [1] can be described thus: inhibitors of TNFa-induced NFkB p65 translocation, primary screen, imaging, HUVEC, MLSMR starter and 10KST1 sets (AID 438;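 active = inhibition above 20% together with a positive visual image hit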;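 also: compound added about 3h40 before a 20 min TNFalpha stimulation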;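 as to inhibition: signal is the nuclear over cytoplasmic p65 intensity ratio per well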). Particulars: HUVEC TNFa-induced p65 nuclear translocation; cell count: measured here: nuclei count (cytotoxicity indicator), at 2.08 µM; inhibition: at 2 µM, stronger effect = higher value, 0% TNFa-plus-vehicle, 100% no-TNFa wells.
A short description of assay [2]: reduction of polyQ htt aggregates in cells – imaging, exon1htt(103Q)mCFP cells, high-content imaging, primary screen (AID 483;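 active = visual image review flags a hit and inhibition of aggregation exceeds 20%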;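 also: compound exposure lasted 3 days before fixation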;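 as to nuclei count: percent of the per-plate median nuclei count of sample wells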). Particulars: exon1htt(103Q)mCFP cell line, aggregate imaging, at 2 µM; inhibition of aggregation: stronger effect = higher value; nuclei count: measured here: cell count, toxicity.
The nature of assay [3]: endothelial E-selectin expression blockers – imaging, HUVEC, immunofluorescence, MLSMR starter and 10KST1 sets, primary screen (AID 487;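 active = visually confirmed hit in the image check and inhibition above 20%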;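 as to inhibition: signal is fraction of cell area covered by stained E-selectin grains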;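 as to nuclei count: 100% = median nuclei count of all wells on the same plate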). The settings on record: HUVEC TNFalpha-induced E-selectin immunofluorescence imaging, at 2 µM; inhibition: stronger effect = higher value; nuclei count: measured here: cell number, toxicity.
Assay [4] in a line: Primary imaging screen for DUSP6 inhibitors that restore phospho-Erk in transfected HeLa cells, chemical complementation (AID 609;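 active = compounds giving at least 50% inhibition in the cell-based MKP-3 phosphatase rescue imaging test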;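 as to inhibition: phospho-Erk level distribution per well compared with pooled transfected vehicle control wells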). The settings on record: HeLa MKP-3 transfected, phospho-Erk imaging KS statistic, at 10 µM, cells stimulated with TPA for 15 min.
Assay [5] deals with Dual specificity protein phosphatase 6 (Homo sapiens) (UniProt Q16828). The assay is described as above. Particulars: HeLa MKP-3 transfected, phospho-Erk imaging KS statistic; at 10 µM; stronger effect = higher value; cells stimulated with TPA for 15 min.
Dual specificity protein phosphatase 6 (Homo sapiens), sequence (Q16828 whole entry, looked up): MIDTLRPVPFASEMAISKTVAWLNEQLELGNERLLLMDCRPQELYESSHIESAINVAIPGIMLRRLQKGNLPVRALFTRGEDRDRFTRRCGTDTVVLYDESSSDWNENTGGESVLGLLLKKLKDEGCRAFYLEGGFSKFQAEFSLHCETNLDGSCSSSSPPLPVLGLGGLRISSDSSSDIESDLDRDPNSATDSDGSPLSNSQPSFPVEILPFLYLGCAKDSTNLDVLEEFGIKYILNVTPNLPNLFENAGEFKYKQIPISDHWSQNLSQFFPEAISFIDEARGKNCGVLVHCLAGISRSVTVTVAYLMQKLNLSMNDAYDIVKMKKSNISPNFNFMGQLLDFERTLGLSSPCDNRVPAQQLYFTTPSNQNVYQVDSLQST
Assay [6] concerns the target Voltage-gated potassium channel subunit beta-2 (Rattus norvegicus) (UniProt P62483). The experiment in a line: inhibitors of rat Kvbeta2 reductase activity – biochemical, NADPH fluorescence, primary screen (AID 622;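 active = fluorescence slope higher than the sample average by over 3 SD, cut at about -0.22 in these data, passing the limit was not always enough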;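 also: slope of raw intensity against log time taken from 70 to 1610 s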). The settings on record: recombinant KvBeta, 4-cyanobenzaldehyde reduction, at 10 µM, stronger effect = higher value.
For assay [7] the target is unchanged. Nature of the assay: enhancers of rat Kvbeta2 NADPH turnover – biochemical, NADPH fluorescence, primary screen (AID 623;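 active = NADPH fluorescence slope more negative than the mean of all samples by about 3 SD, 99.7% confidence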;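 also: fluorescence intensity change per second fitted from 20 to 320 s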). The settings on record: Recombinant KvBeta, NADPH fluorescence decrease slope, 10 min; at 10 µM; stronger effect = lower value.
In assay [8] the target is Alpha-2C adrenergic receptor (Homo sapiens) (UniProt P18825). Nature of the assay: compounds altering alpha2C-coupled GIRK flux – cell-based, HEK293 alpha2C/GIRK1/2, thallium flux, primary screen (AID 624;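 active = fluorescence slope after compound addition differing from the mean of all screened samples at 99.7% confidence, in either direction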;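 also: slope of fluorescence ratio to pre-addition baseline per second over 15 to 24 s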). The settings on record: thallium flux BTC fluorescence, at 10 µM, actives lie on both sides.
Alpha-2C adrenergic receptor (Homo sapiens), sequence (P18825 whole entry, looked up): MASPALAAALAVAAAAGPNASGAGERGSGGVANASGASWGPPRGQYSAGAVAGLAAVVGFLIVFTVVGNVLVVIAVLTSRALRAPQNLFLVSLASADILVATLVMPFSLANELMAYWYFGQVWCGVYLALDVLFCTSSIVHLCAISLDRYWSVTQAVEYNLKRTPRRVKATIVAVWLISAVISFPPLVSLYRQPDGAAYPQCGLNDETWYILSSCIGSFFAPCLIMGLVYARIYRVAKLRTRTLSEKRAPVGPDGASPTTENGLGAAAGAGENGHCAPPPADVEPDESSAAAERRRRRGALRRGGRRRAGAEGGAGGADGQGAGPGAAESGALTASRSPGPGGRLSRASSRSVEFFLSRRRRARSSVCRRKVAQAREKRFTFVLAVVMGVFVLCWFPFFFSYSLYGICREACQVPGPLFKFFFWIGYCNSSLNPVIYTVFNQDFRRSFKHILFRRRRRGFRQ
Assay [9] is described as follows: inhibitors of larval lipid processing in zebrafish, primary screen, whole organism, PED6 fluorescence, gall bladder and intestine (AID 686;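 active = a full or partial loss of lipid-probe fluorescence in the fish gall bladder, intestine or both, judged by eye; inactive = no fluorescence loss, or compound toxic to the fish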;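 also: larvae 5 to 7 days old with five fish per well; signal comes from phospholipase A2 cleavage of quenched PED6 carried via bile; overnight exposure to compound and PED6 before scoring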). The settings on record: Zebrafish larvae PED6 lipid processing, fluorescence scoring; screened at 20 µM (by protocol).
The nature of assay [10]: loss of swimming-algae plug formation – whole organism, Chlamydomonas reinhardtii, WT vs cilia-less mutant, absorbance, 96-well, primary screen (AID 463189).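 Also: 0% = wild type cc124 cells in DMSO and 100% = ciliumless bld1 mutant cells.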 The settings on record: Chlamydomonas reinhardtii gravitaxis, OD600 absorbance, 2 days; at 10 µM; stronger effect = higher value.
Assay [11] is described as follows: blockers of RIG-like receptor reporter activation – cell-based, Sendai virus stimulus, luciferase, 10K MLSCN set, TLR/RLR signaling modifier project, primary screen (AID 602276;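 active = inhibition at or above 50% at 10 µM; inactive = inhibition below 50%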;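 also: firefly luciferase from ISG56 promoter only with Renilla not read in this screen; 0% = Sendai virus plus DMSO and 100% = medium plus DMSO without virus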). Particulars: HEK293 RL24 IRF3 luciferase reporter, at 10 µM, stronger effect = higher value. On the technique in general: A reporter such as luciferase makes a cellular process visible.
The nature of assay [12]: TLR3 IRF3 reporter activation blockers – cell-based, poly I:C stimulus, luciferase, 10K MLSCN set, primary screen (AID 602277;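 active = inhibition of the reporter signal at or above 50%; inactive = inhibition below 50%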). The settings on record: HEK293-TLR3 RL24 IRF3 luciferase reporter, at 10 µM, stronger effect = higher value.
[13] abbreviates: measured here: cell density z-score.
Where [14] appears, read: measured here: nuclear c-Myc green intensity z-score.
Setting [15] is: measured here: nuclear pErk red intensity z-score, stronger effect = higher value.

Several values for one entry are separate records, joined by “and”; a condition that tells them apart may be missing. Equal values may be shown once. Activity calls are given as the source filed them.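 The calls were made as follows, unless noted: active = inhibition at or above 50% relative to wild type and mutant plate controls; inactive = inhibition below 50%.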

Voltage-gated potassium channel subunit beta-2 (Rattus norvegicus), sequence (P62483 whole entry, looked up): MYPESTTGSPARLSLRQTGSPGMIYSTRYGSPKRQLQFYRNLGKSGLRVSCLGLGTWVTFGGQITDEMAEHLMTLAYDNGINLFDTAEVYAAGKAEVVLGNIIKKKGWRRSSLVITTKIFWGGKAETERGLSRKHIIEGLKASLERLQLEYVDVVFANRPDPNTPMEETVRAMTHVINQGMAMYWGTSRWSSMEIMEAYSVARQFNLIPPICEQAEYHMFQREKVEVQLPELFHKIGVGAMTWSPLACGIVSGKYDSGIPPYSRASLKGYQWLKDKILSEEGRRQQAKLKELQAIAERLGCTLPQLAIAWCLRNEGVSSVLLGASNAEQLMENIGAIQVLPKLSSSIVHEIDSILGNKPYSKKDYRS

Usually inhibition stands for the change of the read-out against control, counted positive when it falls. Take `CC(C)(C)NCC(O)c1cc(O)cc(O)c1` (stereo not given): the cell count in [1] was 472. The inhibition is -2.4% (inactive) in [1]; -7% (inactive) in assay [3]; 1.38% (inactive) in assay [5]; 6.82% (inactive) and -7.52% (inactive) in assay [10]; 7.09% (inactive) in assay [11]; 35.9% (inactive) in [12]. Moreover, in [2], the inhibition of aggregation was 21.1% (inactive). Besides, the nuclei count was found to be 89.3% in assay [2] and 88.9% in [3]. The z-score in assay [4] (setting [13]) is 0.22; in assay [4] (setting [14]) it was -3; in assay [4] (setting [15]), -0.525. Also, in assay [6], the fluorescence slope was -0.472 (inactive). Also, the NADPH fluorescence slope in assay [7] is -6.7e-05 (inactive). Besides, the slope in assay [8] was 0.00544 (inactive). Besides, in [9], the outcome was inactive.
On to `CO[C@@]1(NC(=O)CSCC#N)C(=O)N2C(C(=O)O)=C(CSc3nnnn3C)CS[C@@H]21`, for which the cell count in assay [1] is 632. Moreover, the inhibition is -3.9% (inactive) in [1]; -96.3% (inactive) in [3]; 19.2% (inactive) in assay [5]; 5.45% (inactive) and -4.17% (inactive) in [10]; 7.82% (inactive) in [11]; 28.6% (inactive) in assay [12]. Besides, the inhibition of aggregation in assay [2] was 3.8% (inactive). In addition, the nuclei count in [2] came out at 103%; in assay [3], 143%. In addition, the values for the z-score in assay [4] (setting [13]), in [4] (setting [14]) and in assay [4] (setting [15]) were 0.71, -0.314 and -0.547, respectively. The fluorescence slope in assay [6] is -0.497 (inactive). Besides, the NADPH fluorescence slope in assay [7] was -7e-05 (inactive). The slope in assay [8] is 0.00536 (inactive). In addition, the compound was classed as inactive in assay [9].
With `CCN1CCN(c2nc3c(C)cccn3c(=O)c2/C=C(\C#N)S(=O)(=O)c2ccccc2)CC1`, the cell count in [1] came out at 501. Also, the inhibition in [1] is -1.7% (inactive); in [3], -71.1% (inactive); in [5] it was 3.5% (inactive); in [10], 18.9% (inactive); in assay [11] it was 9.29% (inactive); in [12] it was 23.8% (inactive). The inhibition of aggregation in assay [2] is -13.4% (inactive). The results for the nuclei count in assay [2] and in [3] were 108% and 118%, respectively. Further, the values for the z-score in [4] (setting [13]), in assay [4] (setting [14]) and in assay [4] (setting [15]) were 0.894, -1.58 and 2.23, respectively. Moreover, the fluorescence slope in assay [6] was -0.517 (inactive). In addition, the NADPH fluorescence slope in assay [7] is -1.8e-05 (inactive). For the same compound, the slope in assay [8] is 0.00181 (inactive). Moreover, in assay [9], the compound was classed as inactive.
In the case of `CCCCOc1ccc(C(=O)CCN2CCCCC2)cc1`, the cell count in assay [1] worked out at 591. In addition, the inhibition in assay [1] was -10.4% (inactive); in assay [3], -91.6% (inactive); in assay [5], 7.39% (inactive); in [10], 61.3% (active); in assay [11], 4.68% (inactive); in [12] it was 21.9% (inactive). Besides, the inhibition of aggregation in assay [2] is 4.2% (inactive). The nuclei count in assay [2] was 92.4%; in assay [3] it was 114%. The z-score is 0.144 in [4] (setting [13]), -0.213 in assay [4] (setting [14]) and -1.06 in assay [4] (setting [15]). Also, the fluorescence slope in assay [6] is -0.421 (inactive). Besides, the NADPH fluorescence slope in assay [7] was -5.1e-05 (inactive). In addition, in [8], the slope is 0.00405 (inactive). Also, the compound was classed as inactive in [9].
`CC1CCc2cc(F)cc3c(O)c(C(=O)NCC4CCCO4)c(=O)n1c23` (stereo not given): the cell count in assay [1] came to 553. Also, the inhibition in [1] was 2.6% (inactive); in assay [3], -28.6% (inactive); in [5] it was -8.76% (inactive); in assay [10] it was 11.8% (inactive); in assay [11], 4.8% (inactive); in assay [12] it was 8.44% (inactive). Further, the inhibition of aggregation in assay [2] was 1.2% (inactive). Moreover, the figures for the nuclei count in [2] and in assay [3] were 83.8% and 134%, respectively. The z-score was -0.0424 in assay [4] (setting [13]), -0.796 in assay [4] (setting [14]) and -0.351 in assay [4] (setting [15]). In addition, the fluorescence slope in assay [6] was -0.395 (inactive). Further, the NADPH fluorescence slope in [7] was 1.7e-06 (inactive). The slope in [8] is 0.0054 (inactive). Also, the call in assay [9] was inactive.
Take `CN(C)c1nc(N(C)C)nc(N(C)C)n1`: the cell count in assay [1] amounted to 680. The inhibition in [1] is -4.1% (inactive); in assay [3] it was -118% (inactive); in assay [5], 11.3% (inactive); in [10], 4.91% (inactive) and -7.01% (inactive); in [11], 14.2% (inactive); in assay [12] it was 32.5% (inactive). Further, the inhibition of aggregation in [2] is 1.6% (inactive). In addition, the values for the nuclei count in assay [2] and in [3] were 109% and 129%, respectively. For the same compound, the z-score was 1.31 in assay [4] (setting [13]), -0.357 in assay [4] (setting [14]) and -1.49 in assay [4] (setting [15]). The fluorescence slope in [6] was -0.459 (inactive). Further, the NADPH fluorescence slope in assay [7] is 2.8e-05 (inactive). Besides, in assay [8], the slope is 0.0048 (inactive). Further, the outcome in assay [9] was inactive.
As for `CN(C(=O)C(Cl)Cl)c1ccc(OC(=O)c2ccco2)cc1`, in assay [1], the cell count came out at 579. Moreover, the inhibition in assay [1] is -1.8% (inactive); in assay [3] it was -123% (inactive); in [5], 15.3% (inactive); in [10], -2.16% (inactive); in [11] it was 21.3% (inactive); in assay [12], 44.8% (inactive). For the same compound, the inhibition of aggregation in assay [2] was -17.3% (inactive). For the same compound, the nuclei count in [2] worked out at 101%; in assay [3], 112%. In addition, the z-score was 0.253 in assay [4] (setting [13]), -0.205 in assay [4] (setting [14]) and -0.332 in assay [4] (setting [15]). For the same compound, the fluorescence slope in assay [6] is -0.508 (inactive). For the same compound, in [7], the NADPH fluorescence slope is -6.7e-05 (inactive). Moreover, the slope in assay [8] is 0.00492 (inactive). Also, the compound was called inactive in [9].
As to `CC(=O)Oc1cccc2c1C(=O)c1c(OC(C)=O)cc(C(=O)O)cc1C2=O`, in [1], the cell count came out at 646. The inhibition in [1] was 3.9% (inactive); in [3], -52.7% (inactive); in [5], -9.66% (inactive); in assay [10], -7.39% (inactive); in assay [11], 4.71% (inactive); in assay [12] it was 26.5% (inactive). Besides, the inhibition of aggregation in [2] was 6.8% (inactive). For the same compound, the nuclei count is 105% in [2] and 124% in [3]. The z-score is -1.09 in [4] (setting [13]), -1.04 in assay [4] (setting [14]) and -0.102 in assay [4] (setting [15]). The fluorescence slope in assay [6] was -0.438 (inactive). Besides, in assay [7], the NADPH fluorescence slope is -4.5e-05 (inactive). The slope in assay [8] is 0.00622 (inactive). Moreover, the compound was called inactive in assay [9].
Turning to `CCCCNc1cc(C(=O)O)cc(S(N)(=O)=O)c1Oc1ccccc1`, the cell count in [1] turned out to be 603. For the same compound, the inhibition is -16.6% (inactive) in [1]; -136% (inactive) in assay [3]; 15.3% (inactive) in assay [5]; 7.78% (inactive) and -7.14% (inactive) in [10]; 13.2% (inactive) in assay [11]; 38.2% (inactive) in assay [12]. Moreover, the inhibition of aggregation in assay [2] is -13.4% (inactive). Moreover, the figures for the nuclei count in assay [2] and in [3] were 110% and 140%, respectively. Besides, the z-score is 0.424 in assay [4] (setting [13]), 0.482 in [4] (setting [14]) and -0.678 in assay [4] (setting [15]). Also, in assay [6], the fluorescence slope is -0.47 (inactive). Moreover, the NADPH fluorescence slope in assay [7] was -6.3e-05 (inactive). Further, the slope in [8] is 0.00446 (inactive). Further, the outcome in [9] was inactive.
Take `C[C@@H]1C[C@H]2[C@@H]3C[C@H](F)C4=CC(=O)C=C[C@]4(C)[C@@]3(F)[C@@H](O)C[C@]2(C)[C@@]1(O)C(=O)COC(=O)C(C)(C)C`: the cell count in [1] came to 563. Moreover, the inhibition in assay [1] is 1.4% (inactive); in assay [3] it was -36.8% (inactive); in assay [5], 5.42% (inactive); in assay [10], -9.6% (inactive); in assay [11], 2.87% (inactive); in assay [12] it was 35.9% (inactive). The inhibition of aggregation in assay [2] is -3% (inactive). The nuclei count in [2] stood at 51.7%; in [3], 92.6%. For the same compound, the z-score in [4] (setting [13]) is 0.404; in assay [4] (setting [14]), -0.122; in assay [4] (setting [15]) it was -1.39. For the same compound, the fluorescence slope in assay [6] was -0.475 (inactive). For the same compound, the NADPH fluorescence slope in [7] was -6.6e-05 (inactive). The slope in [8] was 0.00583 (inactive). Also, the call in assay [9] was inactive.
